This is an account of results in PubChem BioAssay AID1259341 (Broad Institute, 2017).

Structures are written as SMILES. The source made the active and inactive calls.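 Rule for the calls: active = activity change under -35% in any replicate well, with more than 20 beads read in that well; inactive = the rest.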

In this test the target is Caspase recruitment domain-containing protein 9 (Homo sapiens) + E3 ubiquitin-protein ligase TRIM62 (Homo sapiens) (UniProt Q9H257+Q9BVG3). The test can be described thus: disruptors of CARD9-TRIM62 binding, primary screen, cell lysate, HEK293FT lysates, Luminex bead ELISA (AID 1259341).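 Note: PE anti-Flag signal of Flag-CARD9 captured by myc-TRIM62 beads.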 Conditions: PE fluorescence, stronger effect = lower value, concentration not given here.
Sequence of Caspase recruitment domain-containing protein 9 (Homo sapiens) + E3 ubiquitin-protein ligase TRIM62 (Homo sapiens) (Q9BVG3 whole entry, looked up, the tested form may be a part): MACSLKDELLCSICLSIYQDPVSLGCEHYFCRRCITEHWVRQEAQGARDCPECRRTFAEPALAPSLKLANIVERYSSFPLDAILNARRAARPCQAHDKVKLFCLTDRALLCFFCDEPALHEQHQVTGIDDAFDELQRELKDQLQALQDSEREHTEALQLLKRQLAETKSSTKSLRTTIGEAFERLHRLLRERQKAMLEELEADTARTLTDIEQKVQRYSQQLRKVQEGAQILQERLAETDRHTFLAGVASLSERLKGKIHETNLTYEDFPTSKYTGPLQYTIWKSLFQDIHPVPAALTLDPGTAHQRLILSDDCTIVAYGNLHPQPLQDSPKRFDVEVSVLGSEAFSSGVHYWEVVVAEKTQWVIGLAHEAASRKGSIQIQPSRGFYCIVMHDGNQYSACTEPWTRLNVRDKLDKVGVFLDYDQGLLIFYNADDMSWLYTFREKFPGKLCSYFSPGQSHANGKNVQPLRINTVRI
Sequence of Caspase recruitment domain-containing protein 9 (Homo sapiens) + E3 ubiquitin-protein ligase TRIM62 (Homo sapiens) (Q9H257 whole entry, looked up, the tested form may be a part): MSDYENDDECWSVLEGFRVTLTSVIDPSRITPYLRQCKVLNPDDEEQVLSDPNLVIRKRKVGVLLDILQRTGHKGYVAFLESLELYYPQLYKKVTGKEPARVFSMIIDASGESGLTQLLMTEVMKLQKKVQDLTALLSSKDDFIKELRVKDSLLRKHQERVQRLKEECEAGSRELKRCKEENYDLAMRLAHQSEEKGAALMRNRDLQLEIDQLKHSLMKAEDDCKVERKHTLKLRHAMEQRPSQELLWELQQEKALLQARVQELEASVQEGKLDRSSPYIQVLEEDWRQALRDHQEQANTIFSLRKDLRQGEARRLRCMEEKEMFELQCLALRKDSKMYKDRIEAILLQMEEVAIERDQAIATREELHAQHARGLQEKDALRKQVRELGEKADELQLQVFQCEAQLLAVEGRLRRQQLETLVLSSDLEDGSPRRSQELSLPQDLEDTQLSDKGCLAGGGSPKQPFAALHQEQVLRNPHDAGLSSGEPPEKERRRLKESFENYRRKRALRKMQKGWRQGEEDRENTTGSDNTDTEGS
For the molecule `CC1CCN(c2nc(-c3ccco3)c3c(c2C#N)CC(C)(C)OC3)CC1`, the activity change, negative = inhibition was 5.51% (inactive).

Take `Cc1cc(C(=O)Nc2nc3c(s2)CCc2ccccc2-3)no1`: the activity change, negative = inhibition is 3.92% (inactive).

On to `O=C(O)c1cc(-c2ccco2)nc2ccccc12`, for which the activity change, negative = inhibition was 15.8% (inactive).

As for `O=C(NCc1cccnc1)c1ccccc1-c1nc(-c2ccccc2)no1`, the activity change, negative = inhibition was -1.01% (inactive).

Consider `O=C(COC(=O)c1ccccc1Oc1ccccc1)NCc1ccco1`, for which the activity change, negative = inhibition is 3.86% (inactive).

Turning to `CCc1nccn1CCC(=O)N1C[C@H](CO)C[C@H](CN2CCCC2)C1`, the activity change, negative = inhibition is 4.55% (inactive).

As for `COc1ccc(S(=O)(=O)Nc2ccc3c(c2)C(=O)N([C@H](C)CO)C[C@H](C)[C@@H](CN(C)C(=O)C2CCCCC2)OCCCC[C@H](C)O3)cc1`, the activity change, negative = inhibition was -4.07% (inactive).

Regarding `CCC12CCCN3CCc4c(n(c5ccccc45)C(O)(C(=O)OC)C1)C32` (stereo unspecified), the activity change, negative = inhibition is -2.25% (inactive).

In the case of `CCOC(=O)C1CCN(C(=O)CN(Cc2ccccc2)S(C)(=O)=O)CC1`, the activity change, negative = inhibition is -5.24% (inactive).

As for `O=C(CN1CCOC1=O)N1CCC2(CCC(=O)N(CCCn3ccnc3)C2)CC1`, the activity change, negative = inhibition was -6.82% (inactive).

For the molecule `N#Cc1c(N)oc(-c2ccco2)c1-c1ccco1`, the activity change, negative = inhibition is -6.71% (inactive).

Take `CCc1ccc(Nc2nc(C(=O)NCc3ccc(N(C)C)cc3)nc3ccccc23)cc1`: the activity change, negative = inhibition is -21% (inactive).

As for `O=C(Nc1nc(-c2nc3ccccc3s2)cs1)c1ccco1`, the activity change, negative = inhibition is 1.21% (inactive).

As to `Cc1ccc(C2CC(=O)C3=C(C2)Nc2ccccc2NC3c2cccnc2)cc1` (stereo unspecified), the activity change, negative = inhibition was -0.28% (inactive).

Regarding `O=C(O)COCC(=O)NCc1ccco1`, the activity change, negative = inhibition is 1.03% (inactive).

As to `O=c1oc(/C=C/c2ccc([N+](=O)[O-])s2)nc2ccccc12`, the activity change, negative = inhibition was -7% (inactive).

With `Cc1ccc(-c2cc(C(=O)NCc3ccco3)c3ccccc3n2)o1`, the activity change, negative = inhibition is -2.28% (inactive).

For the molecule `CCn1ccnc1C1CCN(C(=O)CCn2c(C)nc3ccccc32)CC1`, the activity change, negative = inhibition is -6.29% (inactive).

Take `N#Cc1c2ccc(OCC(=O)NCc3ccco3)cc2n2ccccc12`: the activity change, negative = inhibition is 0.334% (inactive).

Turning to `C(=N\n1cnnc1SCc1ccccc1)/c1ccco1`, the activity change, negative = inhibition is 4.53% (inactive).

`N#Cc1c(NC(=O)CSc2nc3ccccc3o2)sc2c1CCC2`: the activity change, negative = inhibition was 2.26% (inactive).

For the molecule `Cc1ccc(N2NC(c3ccc(Br)cc3)=CCC2=O)cc1`, the activity change, negative = inhibition is -5.75% (inactive).

As to `Cc1noc(CN(C)C(=O)c2cc(-c3ccco3)nc3c(C)c(Cl)ccc23)n1`, the activity change, negative = inhibition was -1.57% (inactive).

With `CN(C)c1ccc(CN2C[C@H]3CC[C@@H]2CN(C(=O)c2ccncc2)C3)cn1`, the activity change, negative = inhibition was 1.51% (inactive).

As to `O=C(Nc1nc(-c2ccccn2)cs1)c1cccc(-n2cnnn2)c1`, the activity change, negative = inhibition is 199% (inactive).

As to `NC(=O)C1(N2CCCCC2)CCN(c2ncc(NC(=O)c3ccccc3)cc2C(=O)O)CC1`, the activity change, negative = inhibition was -57.3% (active).

Take `COCCCNC(=O)C1CCN(c2ccc(N3CCOCC3)nn2)CC1`: the activity change, negative = inhibition is 28.3% (inactive).

For the molecule `O=C(COC(=O)c1cc(-c2cccs2)nc2ccccc12)NCc1ccco1`, the activity change, negative = inhibition is -1.49% (inactive).

On to `C[C@H](CO)N1C[C@H](C)[C@@H](CN(C)CC2CCCCC2)OCCCC[C@H](C)Oc2ccc(NS(=O)(=O)c3ccccc3)cc2C1=O`, for which the activity change, negative = inhibition was 7.12% (inactive).

As to `CC(C(=O)N1CCCC1)N1CCN(c2ccccc2O)CC1` (stereo unspecified), the activity change, negative = inhibition was 5.92% (inactive).

For the molecule `COc1ccc(N2CC3=C(N2)c2ccccc2CC3)cc1`, the activity change, negative = inhibition is 25.5% (inactive).

With `O=C(COC(=O)CCC(=O)c1cccs1)NCc1ccco1`, the activity change, negative = inhibition is 0.961% (inactive).

Regarding `Nc1ccccc1Sc1nccc(C(F)(F)F)n1`, the activity change, negative = inhibition is 3.66% (inactive).

With `CCCN1CCCn2nc(CNC(=O)[C@H]3CC[C@@H](N)C3)cc2C1`, the activity change, negative = inhibition was -7.32% (inactive).

For the molecule `CCN1CCN(C(=O)c2cc(-c3ccco3)nc3ccccc23)CC1`, the activity change, negative = inhibition is 4.84% (inactive).

Consider `Cc1occc1C(=O)NCc1cccc(CNC(=O)c2ccoc2C)c1`, for which the activity change, negative = inhibition was 3.25% (inactive).
